The full ranking holds about 68,000 sequences; the median of “fluorescence intensity (a.u.)” is about 9,100, and the highest 2% start at about 16,000. For the sample, the highest values were picked, then their nearest neighbours and some sequences at random.

Chain of OsWRKY34 (Q0JBA9 entry or part of it): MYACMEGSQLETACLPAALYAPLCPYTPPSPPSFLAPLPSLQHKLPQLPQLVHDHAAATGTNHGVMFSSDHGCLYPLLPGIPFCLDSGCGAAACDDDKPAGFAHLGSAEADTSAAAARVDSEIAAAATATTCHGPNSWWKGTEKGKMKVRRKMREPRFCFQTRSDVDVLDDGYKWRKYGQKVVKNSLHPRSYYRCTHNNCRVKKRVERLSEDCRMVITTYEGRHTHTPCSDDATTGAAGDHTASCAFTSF

The assay concerns the target OsWRKY34 (Oryza sativa, UniProt Q0JBA9 1-250). Nature of the assay: protein-binding microarray (RPBM); PBS, 2% BSA, 51.3 ng/ul salmon testes DNA, 50 uM zinc acetate, 200 nM TF, 25 C, 1 h; high values mean tight binding. The settings on record: protein: recombinant; tags: N-terminal polyhistidine and DsRed monomer fusion (pET32a); label: CyDye5-dUTP incorporated in the synthesized complementary strand; 3' TTTTT single-stranded linker to array surface; dsDNA, one strand shown. In a few lines: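 Binding signal is reported as fluorescence intensity per feature (arbitrary units) from an Axon 4000B scanner. Incubation used 200 nM of each Ni–NTA-purified, N-terminally polyhistidine- and DsRed-fused transcription factor from E. coli BL21-CodonPlus on a double-stranded custom Agilent array for 1 h at 25 °C, with 50 µM zinc acetate in the buffer, followed by washing.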
As for “TGAGTCCTTACCTCTCTCTCTCCAATGTTCGTCTGCGGCACGGAGTCACCTAGTGCAG”, the binding signal is 8390 fluorescence intensity (a.u.). On to “ATTTTATCCAACGTTTGACCATTCGTCTTATATAAAATATCGGAGTCACCTAGTGCAG”, for which the binding signal was 9960 fluorescence intensity (a.u.). “AGTTAAAACCGCTACTCCACTCCTCCCATTGCATAATTTTCGGAGTCACCTAGTGCAG”: the binding signal was 9400 fluorescence intensity (a.u.). “TTACTACTACCACTCGTTTTCTTGGCTTGGTTTGGTTTGGCGGAGTCACCTAGTGCAG”: the binding signal is 13000 fluorescence intensity (a.u.).

“TCCTATCCCTACGAGCACTTCCGAAATATTGGACTGACATCGGAGTCACCTAGTGCAG”: the binding signal is 8370 fluorescence intensity (a.u.). As to “TATTTTTTGCTATTATCTTTCGTGTAAGCTATTTCTCTATCGGAGTCACCTAGTGCAG”, the binding signal is 9170 fluorescence intensity (a.u.). As for “GTGGGTATGGTTGACTTGACGGACGTACTACTCCATACTACGGAGTCACCTAGTGCAG”, the binding signal is 8190 fluorescence intensity (a.u.).

For the sequence “GGTTTGTTTGTCGTTCATGTGACGAGCGCATCCGTTTTCCCGGAGTCACCTAGTGCAG”, the binding signal was 9140 fluorescence intensity (a.u.). For the sequence “TATTGTGTACTACATCTTTTATTATTTCTTTCAAATTTCACGGAGTCACCTAGTGCAG”, the binding signal is 10500 fluorescence intensity (a.u.).

On to “TCTCGGGCCGAAACGGTCAACGCGTTTACCGGTGGCATAACGGAGTCACCTAGTGCAG”, for which the binding signal was 17500 fluorescence intensity (a.u.). On to “CTCTTAGCAATGCTGACTGGTCCGATCAAAGTCAACGGTTCGGAGTCACCTAGTGCAG”, for which the binding signal was 8730 fluorescence intensity (a.u.).

Regarding “CAAATGGAGGCCCCTTTTAGATACGCTTCCTGTTACTTTCCGGAGTCACCTAGTGCAG”, the binding signal is 8710 fluorescence intensity (a.u.). Regarding “TTTTTTTCTCTTTCTTTTTTCTTTTCTTCGTTTTCTTTCACGGAGTCACCTAGTGCAG”, the binding signal is 9230 fluorescence intensity (a.u.).

With “TGGTGGTTTTCGTCGTCGTCGTCGTCGTCGGCTTCATATACGGAGTCACCTAGTGCAG”, the binding signal was 10100 fluorescence intensity (a.u.).

With “TAGACTTTTTCTCACATGTTTGACCATTCGTCTTATTCAACGGAGTCACCTAGTGCAG”, the binding signal was 11700 fluorescence intensity (a.u.). “AAAAAAATCTCGTTGTTACTGTCTATAGATCACTATATTACGGAGTCACCTAGTGCAG”: the binding signal was 8570 fluorescence intensity (a.u.). Consider “CGCTACCGGGTTGACTTTTTCCTATCCGTTTCTGGTCCGGCGGAGTCACCTAGTGCAG”, for which the binding signal is 22800 fluorescence intensity (a.u.). In the case of “TGAACTCCTAATACTGTCCTACCACTTCTACATGTCTTCTCGGAGTCACCTAGTGCAG”, the binding signal is 11300 fluorescence intensity (a.u.). With “CCCACTAACTTATGGCTTTTCCCATCCGTGCTATATCCCTCGGAGTCACCTAGTGCAG”, the binding signal was 9270 fluorescence intensity (a.u.).

In the case of “TTTGCAACATTTGATTACTCGTCTTATTTAATTTTTTTTTCGGAGTCACCTAGTGCAG”, the binding signal was 8230 fluorescence intensity (a.u.). Turning to “ATCGTCCTCTGCACCTGCACACATCATCACTGGGACAACCCGGAGTCACCTAGTGCAG”, the binding signal was 8140 fluorescence intensity (a.u.).

As to “CGCCACCATCGCTGCGCCGCCATCGCCACCACCGCAGCCGCGGAGTCACCTAGTGCAG”, the binding signal was 8840 fluorescence intensity (a.u.).

Take “AGGTGGTGGTGGAGGTGGAGGTGGCGGTGGAGGTGGAGGGCGGAGTCACCTAGTGCAG”: the binding signal is 38600 fluorescence intensity (a.u.). With “TTAATGTATGACACTGTTGACTTTTTTTCCAACGTTTGACCGGAGTCACCTAGTGCAG”, the binding signal was 21900 fluorescence intensity (a.u.). Regarding “TCACGGCTCATTTTTGAAATAAGTTTTTAGCACAGTTTATCGGAGTCACCTAGTGCAG”, the binding signal is 8740 fluorescence intensity (a.u.).

As for “ATCTGCCTAACGTAAAATGCACTATATTCTGTTTTGTTCTCGGAGTCACCTAGTGCAG”, the binding signal is 8370 fluorescence intensity (a.u.). The same measure for “AAACGGTGCGTTTTTTGCAAAAAAATTCTATAGGAAAGTTCGGAGTCACCTAGTGCAG”: 63900 fluorescence intensity (a.u.). Consider “TGATATGTTGGTGAATGGTAATTTTTTGGGTTGATATATTCGGAGTCACCTAGTGCAG”, for which the binding signal was 11200 fluorescence intensity (a.u.). Then “TTTTTCTTTTCTCGCGTACAGCTGGACGCTTCGTTTGCTTCGGAGTCACCTAGTGCAG”, with 11100 fluorescence intensity (a.u.); and “GGGAGATTTGTTGCAACGGAGGGCATTGAGTGGTGGGGACCGGAGTCACCTAGTGCAG”, with 8570 fluorescence intensity (a.u.); and “GGGAGCGGCGGAGGAGGAGGGCGCGGCGGCGGTGGGGTGGCGGAGTCACCTAGTGCAG”, with 18100 fluorescence intensity (a.u.). Regarding “GGCGCTTCTAGGGTTTGGTGGGGTTCGGGCGGGCGCGCCGCGGAGTCACCTAGTGCAG”, the binding signal is 15600 fluorescence intensity (a.u.).

For the sequence “ACCAACCAACCACTGCTCTCGCCGCGCCGTCCTCTTCATCCGGAGTCACCTAGTGCAG”, the binding signal was 18200 fluorescence intensity (a.u.). On to “GGTGGTGGTGGTGGTGGATCGGGTGGCTTTGGCTGAGATGCGGAGTCACCTAGTGCAG”, for which the binding signal is 18100 fluorescence intensity (a.u.). As for “GTGGGTTCTTTGTGGGGTCTCTTATAGTTTTCACTGCCAGCGGAGTCACCTAGTGCAG”, the binding signal is 20500 fluorescence intensity (a.u.).

Consider “CGTCGCTTGGGGTGGTGTTGGTGGTTCTGAATTTTGATTGCGGAGTCACCTAGTGCAG”, for which the binding signal was 19200 fluorescence intensity (a.u.).

With “GATCTTGTGCACCTTACAAATTACATTGCCGACCATAAAACGGAGTCACCTAGTGCAG”, the binding signal is 9320 fluorescence intensity (a.u.). The same measure for “ATTGTGGACTGTTTGACCTCCAGTTTGGACTGTAGGAATTCGGAGTCACCTAGTGCAG”: 8060 fluorescence intensity (a.u.). The same measure for “GGGGCGGCAGTGGATGGCGGTTGGGCGGCGGTGCGGGGAGCGGAGTCACCTAGTGCAG”: 12200 fluorescence intensity (a.u.); for “GGTTTGTTCGTGTCTTTTGTGGTGATTGCATTTGATTGGGCGGAGTCACCTAGTGCAG”: 9920 fluorescence intensity (a.u.); for “TGTTGGGTTGGGTTGGGTTGGGTTGGGTCCGTCCGATGAACGGAGTCACCTAGTGCAG”: 24200 fluorescence intensity (a.u.). On to “CGGCGGGTGGGGCGGTGGCGGTGAGGGATGCGGTGGTGGCCGGAGTCACCTAGTGCAG”, for which the binding signal is 10700 fluorescence intensity (a.u.).

Regarding “ATTAACAGCCTAGCTAGCTAGTGATCAGTGTTGACCGTTGCGGAGTCACCTAGTGCAG”, the binding signal is 8200 fluorescence intensity (a.u.).

For the origin of these results see article PMC7819943, “Rice protein-binding microarrays: a tool to detect cis-acting elements near promoter regions in rice”.
